# According to the supplement of paper PMC8253809:
# What was measured:
# Experiment in all cases: growth inhibition (% activity, log2 RLU normalised to DMSO / staurosporine); higher = more growth inhibition
# Settings in all cases: 33 µM
# DIPGX29 = test system: DIPGX29 (H3.3 K27M diffuse intrinsic pontine glioma line)
# Outline: (§1)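 Cells (pHGG lines and H9-derived neural stem cells) were plated on Geltrex-coated 384-well plates and exposed to approved drugs at a single final concentration of about 33 μM, in triplicate, for 7 days at 37 °C, 5% CO2. Log2-transformed CellTiter-Glo luminescence was normalised per plate to % activity between solvent and positive control wells, and the growth-inhibition value is the median over replicates.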
# DIPGX37 = test system: DIPGX37 (H3.3 K27M diffuse intrinsic pontine glioma line)
# Outline: as §1
# DIPGX7 = test system: DIPGX7 (H3.3 K27M diffuse intrinsic pontine glioma line)
# Outline: as §1
# DIPGX9 = test system: DIPGX9 (diffuse intrinsic pontine glioma line)
# Outline: as §1
# HGGX39 = test system: HGGX39 (paediatric high-grade glioma line)
# Outline: as §1
# HGGX6 = test system: HGGX6 (H3.3 G34R paediatric high-grade glioma line)
# Outline: as §1
# HNSC = test system: HNSC
# Outline: as §1
# SUDIPGIV = test system: SUDIPGIV (diffuse intrinsic pontine glioma line)
# Outline: as §1
# SUDIPGVI = test system: SUDIPGVI (diffuse intrinsic pontine glioma line)
# Outline: as §1
# SUDIPGXIII = test system: SUDIPGXIII (diffuse intrinsic pontine glioma line)
# Outline: as §1
Structure (SMILES),growth inhibition (DIPGX29),growth inhibition (DIPGX37),growth inhibition (DIPGX7),growth inhibition (DIPGX9),growth inhibition (HGGX39),growth inhibition (HGGX6),growth inhibition (HNSC),growth inhibition (SUDIPGIV),growth inhibition (SUDIPGVI),growth inhibition (SUDIPGXIII)
CC[C@H]1OC(=O)[C@H](C)[C@@H](O[C@H]2C[C@@](C)(OC)[C@@H](O)[C@H](C)O2)[C@H](C)[C@@H](O[C@@H]2O[C@H](C)C[C@H](N(C)C)[C@H]2O)[C@](C)(O)C[C@@H](C)[C@@H]2N[C@@H](COCCOC)O[C@H]([C@H]2C)[C@]1(C)O,-1.13%,-1.4%,-1.51%,-0.804%,-0.699%,-1.07%,-4.19%,-1.28%,-0.768%,–
CC1(C)S[C@@H]2[C@H](NC(=O)Cc3ccccc3)C(=O)N2[C@H]1C(=O)O,-0.211%,1.76%,0.712%,0.921%,2.76%,0.0221%,1.53%,0.754%,0.396%,–
Cc1cc(C)nc(NS(=O)(=O)c2ccc(N)cc2)n1,-2.92%,0.0741%,-1.22%,-1.22%,-1.68%,-2.24%,4.45%,-1.47%,-1.67%,0.778%
Cc1c(C(=O)NN2CCCCC2)nn(-c2ccc(Cl)cc2Cl)c1-c1ccc(Cl)cc1,-2.71%,-0.227%,1.25%,-0.743%,-1.14%,-2.08%,11.7%,-1.46%,-7.47%,3.18%
CCCc1nc(C)c2c(=O)nc(-c3cc(S(=O)(=O)N4CCN(CC)CC4)ccc3OCC)[nH]n12,-1.2%,-1.39%,-0.617%,0.618%,1.97%,2.02%,-2.13%,0.711%,0.112%,–
O=C(O)c1cccnc1Nc1cccc(C(F)(F)F)c1,-0.796%,3.58%,-0.0228%,0.51%,1.81%,2.52%,-1.26%,-3.93%,2.23%,–
O=c1ccc2ccccc2o1,0.12%,0.196%,-0.587%,2.02%,1.94%,0.845%,-0.623%,-0.0159%,1.45%,–
CCCN1CCCC[C@H]1C(=O)Nc1c(C)cccc1C,-0.141%,1.83%,0.26%,0.846%,2.25%,1.44%,-0.32%,-1.01%,0.908%,–
COC(=O)C1=CO[C@@H](O[C@@H]2O[C@H](CO)[C@@H](O)[C@H](O)[C@H]2O)[C@@H]2C(CO)=CC[C@H]12,-1.79%,-0.171%,-2.08%,0.601%,0.266%,2.37%,-2.11%,-1.32%,-2.76%,–
N=C(N)c1ccc(N=NNc2ccc(C(=N)N)cc2)cc1,-2.11%,-3.98%,-0.967%,-1.13%,7.13%,4.38%,-4.44%,15.4%,0.511%,–
CCCCC1=NC2(CCCC2)C(=O)N1Cc1ccc(-c2ccccc2-c2nnn[nH]2)cc1,1.91%,3.8%,1.68%,1.47%,3.35%,3.43%,2.66%,-0.0514%,3.23%,0.582%
Cc1ccc(S(=O)(=O)NC(=O)NN2CCCCCC2)cc1,-1.75%,0.973%,-0.7%,-1.05%,0.24%,1.06%,-3.09%,-2.7%,-0.0433%,–
CN(C)CCC=C1c2ccccc2CCc2ccccc21,0.114%,2.57%,1.28%,1.79%,5.11%,2.03%,0.41%,1.93%,2.05%,–
C[C@@H](O)[C@H]1C(=O)N2C(C(=O)OCOC(=O)C(C)(C)C)=C(SC3CN(C4=NCCS4)C3)[C@H](C)[C@H]12,-0.211%,2.3%,0.926%,0.809%,1.15%,0.471%,-0.363%,-0.736%,2.12%,–
N#CC1(c2ccc(NC(=O)c3cccnc3NCc3ccncc3)cc2)CCCC1,1.93%,-3.69%,2.91%,3.39%,8.17%,4.45%,1.96%,7.08%,-1.37%,–
Cc1onc(-c2ccccc2)c1C(=O)N[C@@H]1C(=O)N2[C@@H]1SC(C)(C)[C@@H]2C(=O)O,-1.74%,-1.12%,-1.18%,-0.122%,-0.815%,0.0702%,-4.11%,0.237%,0.245%,-1.71%
CC(C(=O)O)c1ccc2c(c1)CC(=O)c1ccccc1S2 (stereo not drawn),1.3%,4.16%,2.06%,1.25%,2.45%,2.99%,1.66%,-1.48%,4.71%,0.56%
CN(Cc1cnc2nc(N)nc(N)c2n1)c1ccc(C(=O)N[C@@H](CCC(=O)O)C(=O)O)cc1,1.2%,1.21%,2.57%,0.922%,3.95%,1.8%,2.32%,-0.562%,3.38%,0.468%
Nc1c(CC(=O)O)cccc1C(=O)c1ccccc1,-1.69%,-2.54%,-0.79%,-0.667%,-0.264%,-1.13%,-2.43%,-5.49%,-5.35%,1.21%
CC[C@@H]([C@H](C)O)n1ncn(-c2ccc(N3CCN(c4ccc(OC[C@@H]5CO[C@@](Cn6cncn6)(c6ccc(F)cc6F)C5)cc4)CC3)cc2)c1=O,-3.19%,-0.0907%,-0.181%,-2.09%,-0.245%,-1.15%,-2.54%,-2.62%,-1.64%,0.673%
O=c1[nH]cc(F)c(=O)[nH]1,5.88%,-2.07%,2.93%,10.5%,5.4%,7.93%,25.3%,14.4%,4.5%,2.68%
C[C@]12CC[C@@H]3c4ccc(O)cc4CC[C@H]3[C@@H]1CCC2=O,0.142%,1.98%,2.55%,1.67%,3.84%,0.36%,1.29%,1.87%,0.844%,-0.509%
